# Screening data deposited in PubChem BioAssay by The Scripps Research Institute Molecular Screening Center.
# Hits are enriched below; roughly 4.5% of the tested compounds scored in any of these assays.
# DAX1 inh-1: blocks DAX1 repression of SF-1 activated StAR promoter | HEK293T StAR-luciferase reporter, SF-1/DAX-1 repression relief | inhibition, % at 6.8 µM | actives 1.1% (n = 370,000);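 active = inhibition above the mean over all tested compounds plus 3 SD, cut at about 3.6% in these data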;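 also: 0% = DAX-1 cells with DMSO and 100% = cells lacking DAX-1 with DMSO; higher inhibition means more luminescence from relief of DAX-1 repression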
# GAA850 FXN act: increases GAA850 frataxin promoter reporter activity. HEK293 lucGAA850 FXN promoter luciferase reporter, 24 h; percent of 10 µM SAHA response. actives 0.56% (n = 360,000). activation, % at 6 µM;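 active = activation above the average of all compounds screened plus 3 SD, cutoff fixed separately per campaign, cut at about 7.5% in these data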;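 also: 0% = DMSO wells and 100% = 10 µM SAHA wells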
# hgDAF-12 ag: hgDAF-12 agonism, primary luciferase screen | HEK293 GAL4-hgDAF12 UAS-luciferase reporter, agonist luminescence; normalized to butyrate control | AID 687014 | activation, % at 6.8 µM | actives 1.8% (n = 370,000);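 active = activation above a cutoff set at the mean of all screened compounds plus 3 SD, cut at about 10% in these data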;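 also: 0% = DMSO wells and 100% = sodium butyrate wells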
# hcDAF12 agonist: H. contortus DAF-12 activation, primary screen. HEK293 hcDAF-12 lit1-tk-luc reporter, luminescence; 0% DMSO, 100% Δ7-dafachronic acid. actives 1.4% (n = 370,000). activation, % at 6.8 µM;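 active = activation above the mean of all tested compounds plus 3 SD, cut at about 5.5% in these data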;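 also: 100% = response to 3 µM Δ7-dafachronic acid high control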
# DAX1 inh-2: NR0B1 (DAX1) inhibition; actives 0.99% (n = 340,000); P51843; HEK293 Gal4-DAX1 luciferase reporter, luminescence; AID 504766; inhibition, % at 6.75 µM;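 active = inhibition above the mean over all tested compounds plus 3 SD, cut at about 4.2% in these data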;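 also: 0% = DAX1-transfected cells with DMSO and 100% = empty-vector control cells with DMSO; inhibition shows as a rise in luminescence from relieved DAX1 repression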
# Target sequence (P51843 207-470 limits assumed): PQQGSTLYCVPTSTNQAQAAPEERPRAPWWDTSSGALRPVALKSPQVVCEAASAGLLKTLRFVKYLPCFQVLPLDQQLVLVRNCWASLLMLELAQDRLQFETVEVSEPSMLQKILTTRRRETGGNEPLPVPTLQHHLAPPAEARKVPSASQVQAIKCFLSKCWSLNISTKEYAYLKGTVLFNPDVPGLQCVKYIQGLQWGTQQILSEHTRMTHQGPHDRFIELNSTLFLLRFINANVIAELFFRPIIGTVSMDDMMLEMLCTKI
# ssDAF12 agonist: S. stercoralis DAF-12 activation, primary screen | HEK293 ssDAF-12/GRIP1 lit1-tk-luc reporter, luminescence; % of 3 µM dafachronic acid response | actives 1% (n = 370,000) | activation, % at 6.8 µM | AID 652126;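 active = activation above the mean over all tested compounds plus 3 SD, cut at about 0.9% in these data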;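 also: 0% = DMSO-only wells and 100% = 3 µM delta7-dafachronic acid wells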
# LXR ag: activates human LXR-beta, counter-screen for hcDAF-12 agonists; shares compounds with hcDAF12 agonist; HEK293 Gal4-LXR tk-luc reporter, luminescence, 24 h; normalized: DMSO 0%, positive control 100%; activation, % at 6.8 µM; AID 743027; 3,400 tested, under 10 active;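 active = mean percent activation of the reporter above a cutoff set as the average over tested compounds plus their standard deviation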
# hcDAF12 ag: hcDAF-12 agonism, confirmation assay; activation, % at 6.8 µM; HEK293 hcDAF-12 lit1-tk-luc reporter, luminescence; % of Δ7-dafachronic acid response; shares compounds with hcDAF12 agonist; AID 743032; actives 61% (n = 3,400);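 active = mean activation across triplicate tests above the threshold derived from the earlier primary screen, cut at about 5.5% in these data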;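 also: 0% = DMSO only wells and 100% = 3 µM Δ7-dafachronic acid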
# * marks the source's active call; other numbers are inactive results; / = no result given.
SMILES,DAX1 inh-1,GAA850 FXN act,hgDAF-12 ag,hcDAF12 agonist,DAX1 inh-2,ssDAF12 agonist,LXR ag,hcDAF12 ag
NC(=O)c1c(NC(=O)c2ccccc2)sc2c1CCC2,1,3,15*,16*,4.5*,2.1*,2,19*
O=C(Nc1ccc2ccccc2c1)c1ccccc1[N+](=O)[O-],2,4,10,7.9*,4,1,0,4
COC(=O)C1OC1c1cc([N+](=O)[O-])ccc1OC (stereo not given),-1,0,-2,-1,1,-1,/,/
O=C(Nc1ccc(F)c([N+](=O)[O-])c1)C(=O)c1c(O)[nH]c2ccccc12,0,0,2,6.9*,4,0,0,4
O=C(COc1ccc(C(=O)c2ccccc2)cc1)Nc1ncccc1O,-1,0,2,-1,0,0,/,/
C=CCN(CC#Cc1ccccc1)Cc1ccc(OC)cc1OC,-2,/,1,-1,/,-1,/,/
O=C(/C=C1\C(=O)Nc2ccccc21)/C=C1\C(=O)Nc2ccccc21,0,4,2,11*,-1,0,0,3
Cc1cc(OCc2cc(C(=O)N(C)CCOc3ccccc3)no2)cc(C)c1Cl,-1,1,0,-2,1,-1,/,/
Cc1nn(-c2nc3ccccc3s2)c(N)c1Sc1ccc(F)cc1,2,6,7,6.6*,3,1,1,14*
CCN(CC)c1ccc(/C=N/N(c2ccccc2)c2ccccc2)c(O)c1,0,2,6,12*,0,1.1*,0,5
COc1cccc(Nc2nc(C(N)COCc3ccccc3)cs2)n1 (stereo not given),-2,4,3,0,/,0,/,/
Cc1ccc(Cl)c2c(N=Nc3ccccc3)c(O)[nH]c12,1,5,6,7.7*,6.3*,0.9*,1,10*
O=C(Nc1ncccn1)c1cccc(F)c1,0,2,8,7.0*,-1,0,0,1
C/C(=N\NC(=O)c1ccccc1)c1c(C)[nH]n(-c2ccccc2)c1=O,1,5,7,9.2*,4.8*,0,0,-1
CCOc1ccc(NC(=O)CN(C)C(=O)c2ccc3c(c2)S(=O)(=O)N=C2CCCCCN23)cc1OCC,-1,-1,0,-1,1,-1,/,/
COCc1[nH]nc2c1C(c1ccc(F)cc1)N(c1ccc(OC)cc1)C2=O (stereo not given),0,/,-1,-1,/,-1,/,/
COc1cc2c(cc1NC(=O)C(C)Sc1cccc[n+]1[O-])oc1ccccc12 (stereo not given),1,7,7,9.6*,1,0,0,6
COc1ccc(C(=O)Nc2cccc3c2CCCC3)c(OC)c1,0,0,0,-2,/,-2,/,/
O=C(/C=C/c1ccccc1[N+](=O)[O-])NCc1ccc(Cl)cc1,-1,4,0,3,0,-2,/,/
O=c1c2ccccc2c2ccccc2c(=O)n1Cc1cccnc1,1,1,1,-2,0,-1,/,/
CCN(C(=S)Nc1cc(S(=O)(=O)N2CCOCC2)ccc1Cl)c1cccc2ccccc12,-1,0,0,6.8*,0,1.2*,0,1
O=C(Nc1nccs1)C1Cc2ccccc2CN1S(=O)(=O)c1ccc(F)cc1 (stereo not given),3,3,12*,11*,1,1,1,7.7*
S=C(Nc1ccccc1)OCCN1CCCC12CCC(c1ccccc1)CC2 (stereo not given),/,/,2,1,/,-1,/,/
CN(C)c1ccc(-c2cc3ccccc3c(=O)o2)cc1,3,3,20*,9.5*,2,1.7*,2,16*
O=C(O)c1cccnc1Oc1ccccc1,0,0,1,1,0,-1,/,/
SMILES,DAX1 inh-1,GAA850 FXN act,hgDAF-12 ag,hcDAF12 agonist,DAX1 inh-2,ssDAF12 agonist,LXR ag,hcDAF12 ag
Cc1cc(C)c(S(=O)(=O)/N=C2\C=C(NS(=O)(=O)c3ccccc3)C(=O)c3ccccc32)c(C)c1,0,2,0,8.0*,-1,0.9*,0,1
O=C(CSc1nc2ccccc2[nH]1)Nc1ccc(F)c(F)c1,0,0,-3,-1,-1,-1,/,/
CC(C)(OC(=O)c1ccc(C#N)cc1)c1cc2ccccc2c(=O)o1,0,-1,2,-1,-1,-1,/,/
Cc1cc(NCCOCCO)n2ncc(-c3ccc(Cl)cc3)c2n1,3.7*,-2,10,6.7*,4,1.0*,1,6.8*
O=S1(=O)CC(N2CCCC2)CN1C1CCCC1 (stereo not given),1,/,2,4,/,-1,/,/
O=C(CNC1CCCCC1)Nc1cccc([N+](=O)[O-])c1,0,1,1,-1,3,-1,/,/
CCCCCN1CCCCC(NC(=O)c2cc(OC)c(OC)c(OC)c2)C1=O (stereo not given),0,/,4,-1,/,-2,/,/
CC(=O)c1cccc(N=Nc2c(C)[nH]c3ccccc23)c1,0,1,-1,6.7*,0,1.4*,0,5
Cc1ccc(C(=O)NC(=S)c2c(C)cc3ccccn23)cc1,2,2,12*,7.5*,4,4.1*,0,8.5*
CCn1c(SCC(=O)NCCc2ccccc2)nc2c([nH]c3ccccc32)c1=O,1,7,4,7.2*,0,0,0,6.7*
O=C(Nc1nc2c(ccc3ccccc32)s1)c1ccco1,2,7,3,6.7*,1,1,1,4
O=c1[nH]c2ccccc2c2nc3ccccn3c12,1,5,12*,8.1*,2,1.7*,0,9.5*
C(=C\c1nccc2c1[nH]c1ccccc12)/c1ccccc1,1,0,7,5,2,-1,/,/
CN1CCS/C1=C/C=C1\SC(=S)N(CC(=O)O)C1=O,0,0,2,2,0,0,/,/
C[C@H]1CN(c2ccc(N3CCNC[C@@H]3C)cc2C#N)CCN1Cc1ccccc1,-1,/,3,0,/,0,/,/
Cc1ccc(/C=N/NC(=O)c2ccncc2)s1,0,1,0,-2,1,0,/,/
CCCCOc1ccc(NC(=O)Nc2nnc(C)s2)cc1,1,3,0,8.5*,2,1.1*,0,4
CN1N=C(C(=O)N2CCc3c([nH]c4ccccc34)C2c2ccccc2Cl)CCC1=O (stereo not given),2,2,12*,7.8*,0,1.7*,0,6.9*
Cc1csc(NC(=O)C2COc3ccccc3O2)n1 (stereo not given),3,1,7,7.0*,-2,0,1,5
O=C(c1ccc(-c2ccccc2Cl)o1)N1CCCC(C(F)(F)F)C1 (stereo not given),3,3,3,0,1,-1,/,/
